The structures appear in SMILES notation. In all, about 16,000 compounds went through this assay and about 5,700 (36%) were called active. About 24% were inconclusive and are not listed. Some of the results follow. Values without a mark were called inactive. Calls come from the whole dose curve; as a rule, active = well fitted curve in the direction sought with a large enough effect; inconclusive = small, poorly fitted or top-dose-only effect, or effect the other way; inactive = no such curve, though single readings can be large or run the other way.
% is set by controls: 0 for no effect and ±100 for the full control effect.

This assay deals with Cytochrome P450 1A2 (Homo sapiens) (UniProt P05177). Put plainly: Cytochrome panel assay with activity outcomes. To be noted: recombinant CYP, pro-luciferin dealkylation, luminescence, p450-cyp1a2; series mostly up to 57.1 µM.
Chain of Cytochrome P450 1A2 (Homo sapiens) (P05177 whole entry, looked up): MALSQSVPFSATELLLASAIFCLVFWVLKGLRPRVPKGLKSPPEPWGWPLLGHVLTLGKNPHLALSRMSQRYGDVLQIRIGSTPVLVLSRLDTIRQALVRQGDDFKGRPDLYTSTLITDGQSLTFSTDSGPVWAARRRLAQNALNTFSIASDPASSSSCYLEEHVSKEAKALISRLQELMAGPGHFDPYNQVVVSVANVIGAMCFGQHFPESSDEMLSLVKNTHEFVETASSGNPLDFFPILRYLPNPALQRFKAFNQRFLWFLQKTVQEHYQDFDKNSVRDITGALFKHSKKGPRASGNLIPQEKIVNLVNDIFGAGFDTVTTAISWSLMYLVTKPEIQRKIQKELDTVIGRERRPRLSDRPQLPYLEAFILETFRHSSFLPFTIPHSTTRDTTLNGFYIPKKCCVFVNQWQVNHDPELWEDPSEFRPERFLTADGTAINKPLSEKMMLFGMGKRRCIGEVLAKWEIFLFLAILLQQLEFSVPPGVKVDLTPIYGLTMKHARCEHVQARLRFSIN
As to `Cc1ccc(N[C@H](c2ccccc2)c2ccc3cccnc3c2O)cc1`, the activity, negative = inhibition is -24.5% [at 2.29 µM].
By AC50 is commonly meant the concentration giving half of the maximal activity seen. As to `O=C(CSc1ccc(Cl)cc1)Nc1ccc(N2CCN(c3ccccc3)CC2)c(F)c1`, the AC50 entry is “inactive”.
Regarding `O=[N+]([O-])c1ccc2nc(-c3ccccc3)n(OCc3ccc(Cl)cc3)c2c1`, the concentration at half-maximal activity (AC50) is 2.24 µM (active).
The same measure, in the same setting: in the case of `C[C@@H]1O[C@H](O[C@@H]2[C@H](C)O[C@H](O[C@@H]3[C@H](C)O[C@H](O[C@H]4CC[C@]5(C)[C@@H](CC[C@@H]6[C@H]5C[C@@H](O)[C@]5(C)[C@@H](C7=CC(=O)OC7)CC[C@]65O)C4)C[C@@H]3O)C[C@@H]2O)C[C@H](O)[C@@H]1O` it was “inactive”; in that of `CC(=O)c1cc(C)ccc1OC(=O)CCN1C(=O)C2C3c4ccccc4C(c4ccccc43)C2C1=O` (stereo unspecified), 15.8 µM (active).
With `O=C(N/N=C/c1cc([N+](=O)[O-])ccc1N1CCNCC1)c1ccc([N+](=O)[O-])cc1`, the AC50 result is “inactive”.
Regarding `CC(/C=N/n1c(-c2cccnc2)n[nH]c1=S)=C\c1ccccc1`, the AC50 is 0.141 µM (active).
With `O[C@@H]1[C@@H](OCc2ccccc2)OC[C@H](O)[C@@H]1O`, the activity, negative = inhibition is -15.1% [at 11.4 µM].
Turning to `O=C(O)c1ccc(C(=O)Nc2cccc3ccccc23)c(C(=O)O)c1`, the activity, negative = inhibition is -6.15% [at 2.29 µM].
For the compound `CCOC(=O)c1cnc2cc(-c3ccc(C(C)(C)C)cc3)nn2c1N`, the AC50 result is “inactive”.
Same read-out and setting: in the case of `C=CCn1c(SC(C)C(=O)NCc2ccc3c(c2)OCO3)nc2scc(-c3ccccc3)c2c1=O` (stereo unspecified) it was 10 µM (active).
Same read-out and setting: in the case of `Cc1cccc(Cc2c(C)nc3nc(SCC(=O)NCc4ccco4)nn3c2C)c1` it was “inactive”; in that of `Cc1nnc(-c2cccc(Br)c2)c2cn(-c3ccc(Br)cc3)nc12`, 0.891 µM (active).
Same read-out and setting: as for `CC1=C(C(=O)OCc2ccccc2)C(c2ccccc2)NC(=O)N1CCCCCC(=O)O` (stereo unspecified), the figure is 20 µM (active); as for `Cc1ccc(NC(=O)C(=O)NCc2ccc(/C=C(/C#N)C(=O)NCc3cccnc3)o2)cc1`, “inactive”; as for `CCn1c(SCc2ccc(Cl)cc2Cl)nc2nc3c(cc2c1=O)CCCC3`, 3.55 µM (active).
As to `COC(=O)[C@@]1(Cc2ccc(F)cc2)[C@H]2c3cc(C(=O)N(C)C)n(Cc4ccc(C)c(F)c4F)c3C[C@H]2CN1C(=O)c1ccccc1`, the AC50 entry was “inactive”.
Still for that read-out and setting: in the case of `O=C(c1ccc(Cl)c(Cl)c1)c1cc(-c2ccccn2)c(N2CCOCC2)s1` it was 11.2 µM (active); in that of `CC(CCc1ccccc1)NC(=O)/C=C/c1ccccc1` (stereo unspecified), 12.6 µM (active); in that of `CC(=O)c1c(N2CCC(C(N)=O)CC2)nc(=S)n(-c2ccccc2)c1C`, “inactive”.
Take `COCCn1c(=O)c(CCc2ccccc2)nc2cncnc21`: the concentration at half-maximal activity (AC50) was 10 µM (active).
The same measure, in the same setting: as for `C/C(=N\NC(=O)c1cccc(Br)c1)c1ccc(Br)cc1`, the figure is 0.282 µM (active).
As for `COc1cccc(Nc2ncc3nc(C)c(=O)n(CCC#N)c3n2)c1`, the AC50 was 1.26 µM (active).
As for `O=c1c(-c2cccs2)nc2cnc(N3CCOCC3)nc2n1-c1ccccc1`, the AC50 is 5.01 µM (active).
Regarding `C[N+]1(C)C[C@@H](O)C[C@@H]1C(=O)[O-]`, the activity, negative = inhibition is -5.52% [at 25.6 µM].
As to `Cc1cc(-c2cccs2)nc(-n2cccc2)n1`, the AC50 was 3.16 µM (active).
For `O=C(N/C(=C\c1cccnc1)C(=O)N1CCOCC1)c1cccc(Br)c1`, the AC50 entry is “inactive”.
Consider `Cc1ccc(NC(=O)CCC(=O)NNS(=O)(=O)c2ccccc2)c(C)c1`, for which the AC50 result is “inactive”.
As to `CCn1c(-c2ccccc2Cl)nn(CC(=O)Nc2cc(Cl)ccc2Cl)c1=S`, the concentration at half-maximal activity (AC50) is 15.8 µM (active).
Take `c1ccc(CNc2ccnc(-c3cccnc3)n2)cc1`: the half-maximal activity concentration (AC50) is 0.251 µM (active).
For `COc1ccc(-n2c(=O)c(-c3ccc(F)cc3)nc3cncnc32)cc1`, the AC50 result was “inactive”.
As for `CCOc1ccc(CSC(CC(=O)O)C(=O)O)cc1` (stereo unspecified), the AC50 entry was “inactive”.
On the same count and under the same terms, as for `CCOC(=O)N1CCC(NC(=O)CCC(=O)N2CC(C)Oc3ccc(C)cc32)CC1` (stereo unspecified), the entry is “inactive”; as for `N#CCCn1c(=O)c(-c2cccs2)nc2cnc(Nc3ccccc3)nc21`, 5.01 µM (active); as for `CCSc1nc2ccccc2n1C(=O)/C=C\c1ccc(OC)c(OC)c1`, 6.31 µM (active).
With `O=C(Cn1cnc([N+](=O)[O-])c1)NCc1ccc(F)cc1`, the AC50 result was “inactive”.
Turning to `CN(C)/C(CN1CCN(C=O)CC1)=C1\N=C(c2ccccc2)OC1=O`, the half-maximal activity concentration (AC50) is 14.1 µM (active).
The same measure, in the same setting: in the case of `Cc1oncc1C(=O)Nc1ccc(C(F)(F)F)cc1` it was 0.0631 µM (active); in that of `Cc1nc2cnc(N3CCN(C)CC3)nc2n(CCc2ccccc2)c1=O`, 10 µM (active).
Still for that read-out and setting: in the case of `COC(=O)c1cccc(NC(=O)Nc2ccc(Cl)c(Cl)c2)c1` it was 8.91 µM (active).
For the compound `C[C@@]12CC[C@@H]3c4ccc(O)cc4CC[C@H]3[C@H]1C[C@@H](O)[C@H]2O`, the activity, negative = inhibition is -6.98% [at 25.6 µM].
Consider `CCOC(=O)C1=C(N)n2c(s/c(=C\c3ccco3)c2=O)=C(C(=O)OCC)C1c1ccco1` (stereo unspecified), for which the AC50 result is “inactive”.
On the same count and under the same terms, as for `Cc1nn(Cc2ccccc2Cl)c(C)c1NC(=O)CCCn1nc(C)c([N+](=O)[O-])c1C`, the entry is “inactive”; as for `CN(C)c1ccc(-c2ccc3ncnc(N(C)C)c3c2)cc1`, 0.158 µM (active).
On the same count and under the same terms, in the case of `COc1cccc(-c2cncnc2NCc2cccc(C)c2)c1` it was 2 µM (active).
For `COc1cc([C@H]2c3cc4c(cc3[C@@H](O)[C@@H]3COC(=O)[C@H]23)OCO4)cc(OC)c1OC`, the activity, negative = inhibition is -19.8% [at 25.6 µM].
Regarding `O=C(CCC1CCCCC1)Nc1c2c(nn1-c1ccc(F)cc1)CS(=O)(=O)C2`, the AC50 result is “inactive”.
The same measure, in the same setting: in the case of `CCCc1nn2c(=O)c(C(c3ccc(C)cc3)c3c(O)nc4sc(CCC)nn4c3=O)c(O)nc2s1` it was “inactive”.
For `COC(=O)[C@@]1(Cc2ccc(F)cc2)[C@@H]2C(=CC(=O)[C@H]2CC(=O)C(=O)N(C)C)CN1C(=O)c1ccccc1`, the AC50 entry is “inactive”.
On the same count and under the same terms, in the case of `COc1ccc(/C=C/C(=O)Nc2cc(C(F)(F)F)ccc2Cl)cc1` it was 0.447 µM (active); in that of `CN1CCC[C@@H]1CCO[C@](C)(c1ccccc1)c1ccc(Cl)cc1`, “inactive”.
As for `Cc1c(NC(=O)C23CC4CC(CC(C)(C4)C2)C3)c(=O)n(-c2ccccc2)n1C`, the AC50 result is “inactive”.
For the compound `N[C@H](CCCC(=O)O)C(=O)O`, the AC50 entry is “inactive”.
Consider `CN1CC[C@@]2(CCN3CCc4c(oc5ccccc45)[C@@H]3C2)N(C)C1=O`, for which the AC50 entry is “inactive”.
For `O=C1CN(c2nc(-c3ccccc3)c3cc(Br)ccc3n2)c2ccccc2N1`, the AC50 was 2.51 µM (active).
Same read-out and setting: as for `CC(C)Cc1ccc([C@H](C)C(=O)O)cc1`, the entry is “inactive”.
Regarding `Cc1ccc(Sc2ccc(NC(=O)c3ccc(S(C)(=O)=O)cc3Cl)cc2)cc1`, the AC50 entry was “inactive”.
Consider `CCOC(=O)[C@]1(CC(=O)O)CCCC1=O`, for which the activity, negative = inhibition was -12.7% [at 11.4 µM].
On to `NS(=O)(=O)c1ccc(NS(=O)(=O)c2ccc(NC(=O)c3ccc(-c4ccccc4)cc3)cc2)cc1`, for which the AC50 entry was “inactive”.
On the same count and under the same terms, as for `N#Cc1cccc(-c2cncnc2NCc2cccs2)c1`, the figure is 1.58 µM (active).
Consider `COc1ccc(NC(=O)C2(c3ccc(NC(=O)c4ccc(OC(C)=O)cc4)cc3)CCCC2)cc1`, for which the AC50 entry was “inactive”.
Still for that read-out and setting: in the case of `O=C(c1ccco1)N1CCN(C(=O)C2(S(=O)(=O)c3ccc(Cl)cc3)CC2)CC1` it was “inactive”; in that of `COc1ccc(CCNC(=O)C2CCN(S(=O)(=O)c3cccc4nsnc34)CC2)cc1OC`, “inactive”; in that of `Cc1ccccc1-n1nc2c(c1NC(=O)c1ccc(S(=O)(=O)N(C)C)cc1)CSC2`, “inactive”.
As for `CC1CCN(c2ccc(S(=O)(=O)Nc3cc(C(=O)O)cc(C(=O)O)c3)cc2[N+](=O)[O-])CC1`, the AC50 result was “inactive”.
Regarding `COc1ccc(C(=O)Nc2ccc(C(=O)OCC(=O)c3ccccc3)cc2)cc1`, the AC50 entry was “inactive”.
On the same count and under the same terms, in the case of `N#Cc1cccc(-c2nc(NCc3ccccc3)c3ccccc3n2)c1` it was 0.398 µM (active); in that of `CC(=O)Nc1ccnc(-c2cccnc2)n1`, 2.51 µM (active).
For `CC1(C)O[C@@H]2O[C@H]([C@@H]3COC(C)(C)O3)[C@H](N)[C@H]2O1`, the activity, negative = inhibition is 8.69% [at 2.29 µM].
In the case of `Cc1ccc(Nc2ccc(-n3ccnc3)nn2)cc1C`, the AC50 is 0.158 µM (active).
With `CCc1cc[n+](-c2nc3ccccc3nc2C(=C=[N-])C#N)cc1`, the AC50 result was “inactive”.
Same read-out and setting: in the case of `CCN1C(=O)CC(N2CCN(CC(=O)NC(C)C)CC2)C1=O` (stereo unspecified) it was “inactive”.
`COCCNC(=O)c1onc(CSc2ccc(Cl)cc2)c1C(=O)O`: the AC50 result is “inactive”.
`O=C(Oc1ccccc1)N1CCC2(CC1)CN(c1ccccn1)C2`: the AC50 result was “inactive”.
For the compound `Nc1ccccc1C(=O)/C=C\c1ccc2c(c1)OCO2`, the activity, negative = inhibition is -4.77% [at 11.4 µM].
Regarding `Cc1cc(C(=O)O)c(=O)[nH]c1C`, the AC50 result was “inactive”.
`Cn1c(SCC(=O)Nc2ccccc2)nc(O)cc1=O`: the AC50 entry was “inactive”.
The same measure, in the same setting: as for `O=c1oc2cc(N=Cc3ccc4c(c3)OCO4)ccc2c2ccccc12`, the figure is 0.00794 µM (active).
Take `CCc1ccc(C(=O)CN(C#N)c2nc(C)cc(C)n2)cc1`: the AC50 was 15.8 µM (active).
Turning to `CCc1nc2cc(CC(=O)O)ccc2o1`, the AC50 entry was “inactive”.
On the same count and under the same terms, in the case of `Nc1ccc(S(=O)(=O)Nc2cnc3ccccc3n2)cc1` it was “inactive”.
Still for that read-out and setting: as for `CCC(C)NC(=O)NC(=O)N(C1CCCCC1)S(C)(=O)=O` (stereo unspecified), the entry is “inactive”; as for `COc1ccc(-c2cc(-c3cc(F)ccc3O)[nH]n2)cc1OC`, 6.31 µM (active); as for `c1ccc(CSc2nnc([C@@H]3CCCN3)o2)cc1`, 25.1 µM (active).
The same measure, in the same setting: as for `O=C(Nc1ccc(Cl)c(C(F)(F)F)c1)C1CCCN(S(=O)(=O)c2cnc[nH]2)C1` (stereo unspecified), the figure is 15.8 µM (active).
Consider `Cn1nc(-c2ccccc2)c(C(=O)Nc2ccc(Cl)cc2)c1Cl`, for which the concentration at half-maximal activity (AC50) is 1.26 µM (active).
Take `COc1cc(C(=O)Nc2nc3ccc4nc(C)sc4c3s2)cc(OC)c1OC`: the AC50 result was “inactive”.
`O=C(NCCN1CCN(Cc2ccccc2)CC1)C1CC(=O)N(C2CCCC2)C1` (stereo unspecified): the AC50 result was “inactive”.
For `O=C(Cn1ccc(=O)[nH]c1=O)Nc1ccc(C(=O)O)c(O)c1`, the activity, negative = inhibition is -16.5% [at 2.29 µM].
For the compound `O=c1[nH]c(=S)[nH]nc1Cc1ccccc1`, the AC50 result is “inactive”.
In the case of `COC(=O)[C@@]1(Cc2ccc(F)cc2)[C@H]2c3cc(C(=O)N4CCCC4)n(Cc4ccc(C)c(F)c4F)c3C[C@H]2CN1C(=O)c1ccccc1`, the AC50 entry is “inactive”.
Same read-out and setting: as for `CN(C(=O)c1c(O)c2ccccc2n(C)c1=O)c1ccccc1`, the entry is “inactive”; as for `O=C(Nc1ccccc1)c1cc([N+](=O)[O-])ccc1Cl`, 0.631 µM (active).
Consider `O=C(CSc1nnc2sc3ccccc3n12)NCc1ccco1`, for which the AC50 is 10 µM (active).
Still for that read-out and setting: in the case of `FC(F)(F)c1nc(N2CCCC2)ncc1-c1nnnn1-c1ccccc1` it was “inactive”.
As to `Cc1cc(C)cc(-n2c(C)cc(C=C(C#N)C#N)c2C)c1`, the AC50 entry is “inactive”.

Values taken from PubChem BioAssay AID1851 (National Center for Advancing Translational Sciences (NCATS), 2009).
